This is an account of results in the supplement of paper PMC13380429.

SMILES strings stand for the structures. Values without a mark were called inactive.

The assay concerns Vero E6 infected with SARS-CoV-2. Briefly: SARS-CoV-2 infection rate relative to infected DMSO; higher = more infection, active = 60 or less. As to conditions: 24 h.
Take `CCCN(CCC)S(=O)(=O)c1ccc(C(=O)O)cc1` [probenecid] (10 µM): the SARS-CoV-2 infection rate was 106%. Turning to `COc1ccc(S(=O)(=O)N(C(C)=O)c2ccccc2/C=C/c2cc[n+]([O-])cc2)cc1` (10 µM), the SARS-CoV-2 infection rate was 93.5%.

Take `Nc1ccn([C@@H]2O[C@H](CO)[C@@H](O)[C@@H]2O)c(=O)n1` [cytarabine] (0.833333 µM): the SARS-CoV-2 infection rate is 97%. On to `CCCCOCCOc1nc(-c2ccc(C(=O)O)c(F)c2)sc1C` (10 µM), for which the SARS-CoV-2 infection rate is 108%. For the molecule `Cn1c2cc([S+](C)[O-])sc2c2cnn(Cc3cccc(N)c3)c(=O)c21` (centres undefined) (10 µM), the SARS-CoV-2 infection rate is 107%.

With `Cn1c(COc2ccc(CC3SC(=O)NC3=O)cc2)nc2ccccc2c1=O` (centres undefined) [balaglitazone] (10 µM), the SARS-CoV-2 infection rate was 111%. In the case of `COc1ccncc1C(=O)NC(=O)Nc1ccc(-c2ccccc2)c(C(F)(F)F)c1` [S1P1-agonist-III] (10 µM), the SARS-CoV-2 infection rate was 100%. With `COP(=O)(OC)OC(c1ccc(Cl)cc1)P(=O)(OC)OC` (centres undefined) [mifobate] (10 µM), the SARS-CoV-2 infection rate is 106%. For the molecule `c1ccc2c(CC3=NCCN3)cccc2c1` [naphazoline] (10 µM), the SARS-CoV-2 infection rate is 99%.
